Results published in PubChem BioAssay (NCATS).
Results filed as inconclusive are left out. Active and inactive are the calls of the source. Calls come from the whole dose curve; as a rule, active = well fitted inhibition curve with a large enough effect; inconclusive = small, poorly fitted or top-dose-only effect; inactive = flat fitted curve, though single readings scatter.

Legend:
Test in all cases: qHTS profiling for inhibitors of Plasmodium falciparum proliferation (AID 504749); note: nearly all actives have a fitted effect of over 60% in size
Settings in all cases: P. falciparum in erythrocytes, SYBR Green DNA, 72 h; series mostly up to 28.7 µM
CP297 = test system: CP297
Summary of the method: (§1)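 Fluorescence of SYBR Green-bound parasite DNA, read at 485/535 nm, served as the growth measure. Infected erythrocytes were cultured with compound 72 h; artemisinin (0.29 uM) and DMSO wells defined the normalization range.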

CP305 = test system: CP305
Summary of the method: as §1

CP315 = test system: CP315
Summary of the method: as §1

CP325 = test system: CP325
Summary of the method: as §1

CP329 = test system: CP329
Summary of the method: as §1

CP335 = test system: CP335
Summary of the method: as §1

DFO2036 = test system: DFO2036
Summary of the method: as §1

DIV14 = test system: DIV14
Summary of the method: as §1

DIV17 = test system: DIV17
Summary of the method: as §1

DIV30 = test system: DIV30
Summary of the method: as §1

Dd2 = test system: Dd2
Summary of the method: as §1

ECU = test system: ECU
Summary of the method: as §1

FAB9 = test system: FAB9
Summary of the method: as §1

GB4 = test system: GB4
Summary of the method: as §1

HB3 = test system: HB3
Summary of the method: as §1

ICS = test system: ICS
Summary of the method: as §1

JCK = test system: JCK
Summary of the method: as §1

N140 = test system: N140
Summary of the method: as §1

P93_24 = test system: P93_24
Summary of the method: as §1

P94_40 = test system: P94_40
Summary of the method: as §1

Measured: Potency

O=C(CCCCCCCCCCCCC1CCCC1)Nc1ccc(S(=O)(=O)c2ccc(NC(=O)CCCCCCCCCCCCC3CCCC3)cc2)cc1
inactive: all assays above

O=C(/C=C/c1cccc(F)c1)NC1CC1
inactive: all assays above

Nc1nc(=O)n([C@@H]2CS[C@H](CO)O2)cc1F
inactive: all assays above

NCCN
inactive: all assays above

O=C1c2ccccc2C(=O)c2c1ccc(O)c2O
inactive: all assays above

CC1C(=O)CC2C3(C)CCC2(C(C)C(=O)O)C(=O)C13 (stereo not given)
inactive: all assays above

C[C@H](CCC(=O)O)[C@H]1CC[C@H]2[C@@H]3CC[C@@H]4C[C@H](O)CC[C@]4(C)[C@H]3C[C@H](O)[C@]12C
inactive: all assays above

O=C(O)CCC(=O)c1ccc(-c2ccccc2)cc1
inactive: all assays above

O=[n+]1ccn([O-])c2ccccc21
inactive: all assays above

CCCCCCOC(=O)c1cccnc1
inactive: all assays above

CC(C)c1nc(N(C)S(C)(=O)=O)nc(-c2ccc(F)cc2)c1/C=C/C(O)CC(O)CC(=O)O (stereo not given)
inactive: all assays above

CCCCC(CC)CCC(CC(C)C)OS(=O)(=O)O (stereo not given)
inactive: all assays above

CC(C)(COP(=O)(O)OP(=O)(O)OC[C@H]1O[C@@H](n2cnc3c(N)ncnc32)[C@H](O)[C@@H]1OP(=O)(O)O)C(O)C(=O)NCCC(=O)NCCS (stereo not given in full)
inactive: all assays above

O=C(NNCS(=O)(=O)O)c1ccncc1
inactive: all assays above

CC(=O)Nc1ccc(OC(=O)c2ccccc2O)cc1
inactive: all assays above

[O-][N+](=Nc1ccccc1)c1ccccc1
inactive: all assays above

OC/C=C/c1ccccc1
inactive: all assays above

CC(CC=O)CCCC(C)(C)O (stereo not given)
inactive: all assays above

CNC(=O)OCc1cccc(COC(=O)NC)n1
inactive: all assays above

CC(=O)Oc1cc(C(F)(F)F)ccc1C(=O)O
inactive: all assays above

C=C(C)C1CC=C(C)CC1 (stereo not given)
inactive: all assays above

O=C(O)c1ccc(OCCn2ccnc2)cc1
inactive: all assays above

CCCCCCCCCCCCCCCCCC(=O)OCC(C)O (stereo not given)
inactive: all assays above

CN(Cc1ccccc1)Cc1ccccc1
inactive: all assays above

COc1ccc(/C=C/C(=O)O)cc1
inactive: all assays above

CC/C=C\C/C=C\C/C=C\C/C=C\C/C=C\CCCC(=O)O
inactive: all assays above

COC(=O)c1ccccc1O
inactive: all assays above

OCC1(CO)COC(C(Cl)(Cl)Cl)OC1
inactive: all assays above
